Six compounds from PubChem BioAssay (EPA / NIEHS) can be followed below.

Values joined by “and” are separate entries in the source; they are usually repeats but may differ in a detail not shown here. Equal entries are not always repeated. Where a structure was tested more than once in an assay, its records may differ in their call. Active and inactive are the calls of the source. The calls were made as follows: active = hit-call score of the fitted dose curve at least 0.9, where 1 is the maximum; inactive = score below 0.9.

Read-out in test [1]: Interleukin-8 (IL8), CXCL8 (gene 3576)
Kind of test: BSK_BF4T_IL8: BioMAP Diversity Plus: BF4T Assay for Interleukin-8 (IL8) Biomarker Activity (AID 2284263). Particulars: primary human bronchial epithelial cells with fibroblasts. The method in brief: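 Human bronchial epithelial cells with dermal fibroblasts co-culture; IL-8 measured by ELISA 24 hours after dosing, fitted vs DMSO. Cytotoxicity tracked in parallel cultures by SRB total-protein staining.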

Read-out in test [2]: Interleukin-1 alpha (IL1a), IL1A (gene 3552)
The test is described as follows: BSK_BF4T_IL1a: BioMAP Diversity Plus: BF4T Assay for Interleukin-1 alpha (IL1a) Biomarker Activity (AID 2284264). As to conditions: primary human bronchial epithelial cells with fibroblasts. Put shortly:
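Human bronchial epithelial cells co-cultured with dermal fibroblasts, dosed and read at 24 h. Secreted/surface IL-1α quantified by ELISA; gain-of-signal fitted relative to DMSO baseline. Parallel SRB total-protein staining tracked cytotoxicity.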

Read-out in test [3]: Decorin, DCN (gene 1634)
The test is described as follows: BSK_MyoF_Decorin: BioMAP Diversity Plus: MyoF Assay for Decorin Biomarker Activity (AID 2284265). As to conditions: primary human lung fibroblasts. The method in brief:
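ELISA readout of decorin, 24 h post-dosing; primary human lung fibroblast (MyoF) culture; gain-of-signal fit vs DMSO baseline.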

Read-out in test [4]: KRT18 (gene 3875)
The test is described as follows: BSK_BF4T_Keratin818: BioMAP Diversity Plus: BF4T Assay for Keratin 818 Biomarker Activity (AID 2284266). Particulars: primary human bronchial epithelial cells with fibroblasts. Put shortly: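 Co-culture of human bronchial epithelial cells and dermal fibroblasts, chemical exposure 24 h. Keratin 8/18 measured by ELISA; positive-direction fit vs DMSO. SRB total protein run in parallel cultures for cytotoxicity.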

Test [5] can be described thus: BSK_MyoF_SRB: Viability Assessment in the BioMAP Diversity Plus: MyoF Assay (AID 2284267).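 Also: total protein by SRB absorbance in parallel cultures as cytotoxicity measure.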 As to conditions: primary human lung fibroblasts. The method in brief:
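Human lung fibroblasts dosed with chemical and assessed 24 h later for overt cytotoxicity in parallel cultures. Total protein quantified by sulforhodamine B staining (0.1% SRB after 10% TCA fixation), read at 560 nm, analysed in positive direction versus DMSO baseline.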

Read-out in test [6]: Matrix Metallopeptidase 1 (MMP1), MMP1 (gene 4312)
The test is described as follows: BSK_MyoF_MMP1: BioMAP Diversity Plus: MyoF Assay for Matrix Metallopeptidase 1 (MMP1) Biomarker Activity (AID 2284268). Particulars: primary human lung fibroblasts. Put shortly:
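Cells: human lung fibroblasts. Exposure: 24 h chemical dosing. Detection: ELISA for MMP1. Analysis: upward fitting against DMSO negative control.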

Read-out in test [7]: TIMP metallopeptidase inhibitor 1 (TIMP1), TIMP1 (gene 7076)
Kind of test: BSK_MyoF_TIMP1: BioMAP Diversity Plus: MyoF Assay for TIMP metallopeptidase inhibitor 1 (TIMP1) Biomarker Activity (AID 2284269). Particulars: primary human lung fibroblasts. Put shortly:
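Primary human lung fibroblasts, MyoF multiplex system; chemical exposure 24 h; TIMP-1 by ELISA; positive fitting direction vs DMSO control.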

Read-out in test [8]: Matrix Metallopeptidase 1 (MMP1), MMP1 (gene 4312)
Kind of test: BSK_BF4T_MMP1: BioMAP Diversity Plus: BF4T Assay for Matrix Metallopeptidase 1 (MMP1) Biomarker Activity (AID 2284270). Particulars: primary human bronchial epithelial cells with fibroblasts. Put shortly:
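Co-culture of human bronchial epithelial cells and dermal fibroblasts; MMP-1 levels measured by ELISA 24 hours after chemical dosing, relative to DMSO. Cytotoxicity checked in parallel cultures by SRB total-protein staining.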

Read-out in test [9]: Plasminogen Activator Inhibitor-1 (PAI1), SERPINE1 (gene 5054)
Kind of test: BSK_BF4T_PAI1: BioMAP Diversity Plus: BF4T Assay for Plasminogen Activator Inhibitor-1 (PAI1) Biomarker Activity (AID 2284273). As to conditions: primary human bronchial epithelial cells with fibroblasts. The method in brief:
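Co-culture of human bronchial epithelial cells and dermal fibroblasts exposed to compound for 24 h. PAI-1 measured by ELISA; activity fitted in positive direction versus DMSO. Parallel SRB staining assessed overt cytotoxicity.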

A short description of test [10]: BSK_BF4T_SRB: Viability Assessment in the BioMAP Diversity Plus: BF4T Assay (AID 2284274).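 As to AC50: total cell protein by sulforhodamine B staining as a cytotoxicity measure.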 Particulars: primary human bronchial epithelial cells with fibroblasts. Put shortly: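 Co-culture of human bronchial epithelial cells and dermal fibroblasts (BioMAP BF4T) exposed 24 h. Total protein by sulforhodamine B staining (0.1% SRB after 10% TCA fixation, 560 nm) in parallel cultures; fitted vs DMSO.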

Read-out in test [11]: Matrix Metallopeptidase 9 (MMP9), MMP9 (gene 4318)
The test is described as follows: BSK_BF4T_MMP9: BioMAP Diversity Plus: BF4T Assay for Matrix Metallopeptidase 9 (MMP9) Biomarker Activity (AID 2284276). Particulars: primary human bronchial epithelial cells with fibroblasts. The method in brief:
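Co-culture of human bronchial epithelial cells and dermal fibroblasts dosed for 24 h; MMP-9 quantified by ELISA and fitted upward versus DMSO. Cytotoxicity monitored in parallel cultures by SRB total-protein staining at the biomarker time point.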

Read-out in test [12]: Interleukin-8 (IL8), CXCL8 (gene 3576)
The test is described as follows: BSK_IMphg_IL8: BioMAP Diversity Plus: IMphg Assay for Interleukin-8 (IL8) Biomarker Activity (AID 2284277). As to conditions: primary human endothelial cells with macrophages. Put shortly:
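Co-culture of human venular endothelial cells and macrophages exposed to chemicals for 24 h; IL-8 quantified by ELISA and compared against the DMSO baseline, with SRB total-protein staining in parallel cultures for cytotoxicity.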

Read-out in test [13]: Interferon-inducible T-cell alpha chemoattractant (ITAC), CXCL11 (gene 6373)
The test is described as follows: BSK_BE3C_ITAC: BioMAP Diversity Plus: BE3C Assay for Interferon-inducible T-cell alpha chemoattractant (ITAC) Biomarker Activity (AID 2284279). As to conditions: primary human bronchial epithelial cells. The method in brief: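 Steps: dose human bronchial epithelial cells with chemical; incubate 24 h; measure I-TAC by ELISA; fit endpoint in positive direction against DMSO control. Cytotoxicity was checked in parallel cultures by SRB staining at harvest.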

Read-out in test [14]: Interleukin-8 (IL8), CXCL8 (gene 3576)
The test is described as follows: BSK_BE3C_IL8: BioMAP Diversity Plus: BE3C Assay for Interleukin-8 (IL8) Biomarker Activity (AID 2284280). As to conditions: primary human bronchial epithelial cells. The method in brief:
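IL-8 signal gain, normalised to DMSO vehicle, was scored after a 24 h chemical exposure of primary human bronchial epithelial cells, with detection by ELISA.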

Read-out in test [15]: KRT18 (gene 3875)
Kind of test: BSK_BE3C_Keratin818: BioMAP Diversity Plus: BE3C Assay for Keratin 818 Biomarker Activity (AID 2284282). Particulars: primary human bronchial epithelial cells. Put shortly:
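Human primary bronchial epithelial cells in the BE3C system were exposed to test chemical for 24 h, then Keratin 8/18 was quantified by ELISA. Activity was fitted in the positive direction against DMSO as negative control and baseline.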

Read-out in test [16]: Tissue plasminogen activator (tPA), PLAT (gene 5327)
Kind of test: BSK_BF4T_tPA: BioMAP Diversity Plus: BF4T Assay for Tissue plasminogen activator (tPA) Biomarker Activity (AID 2284272). Particulars: primary human bronchial epithelial cells with fibroblasts. The method in brief:
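tPA level quantified by ELISA at 24 h post-treatment in bronchial epithelial/dermal fibroblast co-cultures, gain of signal scored against DMSO baseline. Parallel cultures stained with 0.1% SRB (560 nm) to flag overt cytotoxicity.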

Read-out in test [17]: urokinase Plasminogen Activator (uPA), PLAU (gene 5328)
The test is described as follows: BSK_BF4T_uPA: BioMAP Diversity Plus: BF4T Assay for urokinase Plasminogen Activator (uPA) Biomarker Activity (AID 2284275). As to conditions: primary human bronchial epithelial cells with fibroblasts. The method in brief:
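Co-culture of human bronchial epithelial cells and dermal fibroblasts; uPA quantified by ELISA 24 hours after dosing, fitted relative to DMSO. Parallel SRB total-protein staining assessed overt cytotoxicity.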

Read-out in test [18]: Matrix Metallopeptidase 3 (MMP3), MMP3 (gene 4314)
The test is described as follows: BSK_BF4T_MMP3: BioMAP Diversity Plus: BF4T Assay for Matrix Metallopeptidase 3 (MMP3) Biomarker Activity (AID 2284271). As to conditions: primary human bronchial epithelial cells with fibroblasts. The method in brief: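 Co-culture of human bronchial epithelial cells and dermal fibroblasts dosed 24 h; MMP-3 measured by ELISA, positive-direction fit versus DMSO. Cytotoxicity tracked by SRB total-protein staining (560 nm) in parallel cultures.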

Read-out in test [19]: Epidermal growth factor receptor (EGFR), EGFR (gene 1956)
The test is described as follows: BSK_BE3C_EGFR: BioMAP Diversity Plus: BE3C Assay for Epidermal growth factor receptor (EGFR) Biomarker Activity (AID 2284281). As to conditions: primary human bronchial epithelial cells. Put shortly:
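Compound is added to human bronchial epithelial cells, cells incubate 24 h, then EGFR is detected by ELISA. Values reflect positive-direction fitting relative to DMSO.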

Read-out in test [20]: Intercellular Adhesion Molecule 1 (ICAM1), ICAM1 (gene 3383)
The test is described as follows: BSK_BE3C_ICAM1: BioMAP Diversity Plus: BE3C Assay for Intercellular Adhesion Molecule 1 (ICAM1) Biomarker Activity (AID 2284278).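 Also: cell-surface ICAM-1 protein level quantified by ELISA.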 As to conditions: primary human bronchial epithelial cells. The method in brief: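 Primary human bronchial epithelial cells were exposed to compound for 24 h, after which cell-surface ICAM-1 was quantified by ELISA. Activity was fitted in the gain-of-signal direction against DMSO as negative control and baseline.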

With `OCC(F)(F)C(F)(F)C(F)(F)F`, the outcome in test [1], in [2], in test [3], in test [4], in test [5] and in test [6] was inactive. The result in test [7], in test [8], in test [9], in [10], in test [11] and in test [12] was inactive. The outcome in test [13], in [14] and in test [15] was inactive.

Regarding `FC(F)(F)C(F)(F)CNCC(F)(F)C(F)(F)F`, the result in test [2], in test [3], in test [4], in [5], in [6] and in [7] was inactive. For the same compound, the outcome in [8], in test [16], in [9], in test [17], in test [11] and in [12] was inactive. The outcome in test [13] and in test [15] was inactive.

As to `O=C(O)C(F)(F)C(F)(F)OC(F)(F)F`, the outcome in test [1], in [2], in test [3], in test [4], in [5] and in test [6] was inactive. Also, the outcome in [7], in test [8], in test [18], in [9], in test [11] and in test [12] was inactive. The result in test [13], in [19] and in test [15] was inactive.

With `C=CC(=O)OCC(F)(F)C(F)(F)C(F)(F)C(F)(F)COC(=O)C=C`, the AC50 in test [1] was 30 µM (active); in test [2], 30 µM (active) and 46.8 µM (active); in test [3] it was 15.7 µM (active) and 17 µM (active); in test [5], 17.1 µM (active) and 18.2 µM (active); in test [7], 14.1 µM (active) and 18.7 µM (active); in [11], 18.2 µM (active). Also, the AC50 in test [13] was 45.3 µM (active) and 39.4 µM (active); in test [15], 10.7 µM (active). In addition, the result in [1], in [4], in test [6], in [8], in test [9] and in [11] was inactive. Also, the outcome in test [12] and in test [15] was inactive.

For `O=C(O)C(F)(F)C(F)(F)C(F)(F)C(F)(F)C(F)(F)C(F)(F)C(F)(F)C(F)(F)C(F)(F)C(F)(F)C(F)(F)C(F)(F)F`, the result in [2], in test [3], in test [4], in test [5], in test [6] and in test [7] was inactive. Further, the outcome in test [8], in test [9], in test [10], in test [11], in test [12] and in test [20] was inactive. Besides, the result in [13], in test [19] and in test [15] was inactive.

Turning to `OCCCC(F)(F)C(F)(F)C(F)(F)C(F)(F)C(F)(F)C(F)(F)C(F)(F)F`, the AC50 was 51.6 µM (active) and 55.4 µM (active) in [2]; 51.2 µM (active) and 52.2 µM (active) in [3]; 23.7 µM (active) and 47.1 µM (active) in test [4]; 44.8 µM (active) and 56.2 µM (active) in [5]; 48 µM (active) in [6]; 54.9 µM (active) and 47.5 µM (active) in test [7]. Further, the AC50 in [8] is 46.8 µM (active); in [18] it was 57.5 µM (active) and 32.4 µM (active); in test [9] it was 47.5 µM (active) and 39.4 µM (active); in [10], 51 µM (active) and 53.6 µM (active); in test [17], 47.8 µM (active) and 45.7 µM (active); in test [11], 44.8 µM (active) and 55.3 µM (active). The concentration at half-maximal activity (AC50) in test [12] was 47.5 µM (active); in test [13], 45.9 µM (active) and 46.9 µM (active); in test [19], 20.4 µM (active) and 47.3 µM (active); in test [15], 50.6 µM (active) and 48.5 µM (active). Also, the outcome in test [6], in test [8] and in [12] was inactive.
